Assay outcomes: PubChem BioAssay, NMMLSC
RGS7-Gao reg: RGS7-Galphao binding modulators, primary screen, biochemical, multiplexed bead flow cytometry | actives 0.35% (n = 220,000) | actives lie on both sides | Guanine nucleotide-binding protein G(o) subunit alpha (Homo sapiens), P09471 | AID 1439, 2008 | binding response (% of control), % at 10 µM; in the data active means binding response below about 49% or above about 150%; inconclusive means no clear call, values can overlap the other calls; inactive means in between;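 further: fluorescent Galphao held in activated GDP-AlF4 state binding bead-coupled RGS7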
Target sequence (P09471 whole entry, looked up): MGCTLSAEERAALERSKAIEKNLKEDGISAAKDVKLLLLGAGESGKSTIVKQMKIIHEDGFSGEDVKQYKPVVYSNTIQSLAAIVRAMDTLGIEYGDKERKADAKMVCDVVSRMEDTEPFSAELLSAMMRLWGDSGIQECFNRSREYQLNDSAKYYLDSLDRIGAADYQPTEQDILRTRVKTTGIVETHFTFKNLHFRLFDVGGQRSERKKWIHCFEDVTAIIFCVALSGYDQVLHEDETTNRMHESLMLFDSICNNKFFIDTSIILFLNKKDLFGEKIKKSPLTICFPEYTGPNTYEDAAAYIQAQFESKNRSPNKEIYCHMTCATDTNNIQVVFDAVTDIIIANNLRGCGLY
Avidin fluor: green autofluorescence of compounds with avidin beads – biophysical, 488/530 nm, flow cytometry, artefact control, profiling panel; fluorescence (KMESF) at 10 µM; AID 1775, 2009; actives 0.38% (n = 220,000); compound fluorescence 488/530 nm; active compounds read high; in the data active means fluorescence above about 47
RGS4-Gao reg: modulators of RGS4 binding to Galphao, primary screen, biochemical, multiplexed bead flow cytometry; actives lie on both sides; binding response (% of control), % at 10 µM; actives 0.33% (n = 220,000); AID 1415, 2008; in the data active means binding response below about 49% or above about 150%; inactive means in between;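 further: fluorescent Galphao activated with aluminum fluoride binding bead-coupled RGS4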
GSH fluor: compound fluorescence on glutathione beads, profiling panel, artefact control, biophysical, 488/530 nm, flow cytometry; GSH beads flow cytometry, compound fluorescence 488/530 nm; active compounds read high; fluorescence (KMESF) at 10 µM; actives 0.25% (n = 190,000); AID 1776, 2009; in the data active means fluorescence above about 89;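 further: glutathione beads carrying GST-tagged Bcl family fusion proteins plus one bare bead set; values are compound well signal with DMSO vehicle wells as background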
RGS8-Gao: RGS8-Galphao binding modulators, primary screen, biochemical, multiplexed bead flow cytometry. Guanine nucleotide-binding protein G(o) subunit alpha (Homo sapiens), P09471. actives lie on both sides. response (percent of control binding), % at 10 µM. actives 0.34% (n = 220,000). AID 1423, 2008; in the data active means response below about 60% or above about 140%; inactive means in between;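 further: Galphao activated as the GDP aluminium fluoride complex binding bead-coupled RGS8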
RGS16-Gao: modulators of RGS16 binding to Galphao, primary screen, biochemical, human proteins, multiplexed bead flow cytometry; Regulator of G-protein signaling 16 (Homo sapiens) + Guanine nucleotide-binding protein …; bead-based flow cytometry RGS16-Galphao binding, fluorescence; actives lie on both sides; binding response (% of control), % at 10 µM; actives 0.38% (n = 220,000); AID 1441, 2008;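 further: Galphao activated by GDP with aluminum fluoride before binding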
RGS-Gao: modulators of RGS–Galpha-o binding, primary screen, biochemical, multiplexed beads, flow cytometry, RGS4/7/8/16/19; shares compounds with RGS16-Gao; RGS4–Galpha-o binding response, % at 10 µM; AID 1504, 2009; actives 99% (n = 1,600); multiplexed bead flow cytometry;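 further: fluorescently labeled Galpha-o bound to GDP with aluminium fluoride binding biotinylated RGS beads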
Target sequence (P09471 whole entry, looked up): as above
Target sequence (P49798 whole entry, looked up): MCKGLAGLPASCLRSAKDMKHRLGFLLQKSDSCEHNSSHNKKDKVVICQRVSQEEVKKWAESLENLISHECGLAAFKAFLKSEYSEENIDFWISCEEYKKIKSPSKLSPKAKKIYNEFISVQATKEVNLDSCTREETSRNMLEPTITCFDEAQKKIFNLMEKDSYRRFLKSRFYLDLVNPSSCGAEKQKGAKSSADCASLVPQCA
Avidin counter: disruption of biotin probe capture by avidin, counter-screen for RGS protein interaction modulators, biochemical, flow cytometry, bead-based; streptavidin beads, fluorescein-biotin binding; inhibition, % at 10 µM; AID 1783, 2009; 1,700 tested, under 10 active; shares compounds with RGS16-Gao;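 active means inhibition above 50%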;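 further: median green fluorescence of gated singlet beads compared with DMSO control wells; 0% = DMSO wells and 100% = complete loss of bead fluorescence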
RGS8-Gao confirm: RGS8-Galphao binding modulators, confirmation, biochemical, multiplexed bead flow cytometry, single concentration; binding response (% of control), % at 10 µM; shares compounds with RGS16-Gao; actives 3% (n = 1,700); bead-based flow cytometry RGS8-Galphao binding, fluorescence; actives lie on both sides; in the data active means binding response below about 72% or above about 130%; inactive means in between;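 further: Galphao activated as GDP AlF4 complex before binding bead RGS8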
RGS7-Gao confirm: RGS7-Galphao binding modulators, confirmation, biochemical, multiplexed bead flow cytometry, single concentration; shares compounds with RGS16-Gao; bead-based flow cytometry RGS7-Galphao binding; actives lie on both sides; response (percent of control binding), % at 10 µM; actives 7.8% (n = 1,700); AID 1837, 2009; in the data active means response below about 75% or above about 130%; inactive means in between;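 further: fluorescent Galphao activated with GDP and aluminum fluoride binding bead-coupled RGS7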
RGS16-Gao single: modulators of RGS16-Galphao protein binding, confirmation, biochemical, single concentration, multiplexed bead flow cytometry. bead-based flow cytometry; actives lie on both sides. AID 1838, 2009. response (% of control binding), % at 10 µM. actives 4% (n = 1,700). shares compounds with RGS16-Gao; in the data active means response below about 74% or above about 130%; inactive means in between;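 further: Galphao activated as the GDP aluminium fluoride complex binding bead-coupled RGS16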
RGS4-Gao confirm: modulators of RGS4-Galphao protein binding, confirmation, biochemical, single concentration, multiplexed bead flow cytometry. actives 4% (n = 1,700). actives lie on both sides. shares compounds with RGS16-Gao. binding response (% of control), % at 10 µM; in the data active means binding response below about 74% or above about 130%; inactive means in between
RGS19-Gao single: regulators of RGS19-Galphao binding, confirmation, biochemical, single point, multiplexed bead flow cytometry | actives 5% (n = 1,700) | response (percent of control binding), % at 10 µM | AID 1841, 2009 | bead-based flow cytometry RGS19-Galphao binding; actives lie on both sides | shares compounds with RGS16-Gao; in the data active means response below about 50% or above about 160%; inactive means in between;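 further: 100% = no compound control and 0% = blank background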
* hit, by the source's call; ? = inconclusive; . = not tested or not shown; [ ] = dose if it differs, or a comment. An excerpt weighted towards active compounds, which were near 1.2% of everything screened. Unless noted, how the calls were made is not given here.

SMILES	RGS7-Gao reg	Avidin fluor	RGS4-Gao reg	GSH fluor	RGS8-Gao	RGS16-Gao	Avidin counter	RGS8-Gao confirm	RGS7-Gao confirm	RGS16-Gao single	RGS4-Gao confirm	RGS19-Gao single	others
CC1CCc2nc(NC(=O)CN3CCN(c4ccccc4)CC3)sc2C1 (centres undefined)	103	17	104	11	104	105	.	.	.	.	.	.
C/C(Cc1ccccc1)=N\NC(=O)CNC(=O)c1ccccc1Br	86	6	88	4	73	17*	0	101	75*	93	80	83	RGS-Gao=88*
Cc1cc(C)c2c(=O)n(CC(=O)Nc3ccc(Cl)cc3)sc2n1	?	5	101	.	67	12*	1	68*	108	15*	96	17*	RGS-Gao=101*
CCCOc1ccc(C(=O)NCC(c2cccs2)N(C)C)cc1OC (centres undefined)	104	17	103	9	103	100	.	.	.	.	.	.
O=C(Nc1ccc(C2=NCCN2)cc1)c1ccc(C(=O)Nc2ccc(C3=NCCN3)cc2)c(Cl)c1	?	9	199*[activator]	.	143*[activator]	119	0	106	105	98	105	135
COC(=O)c1c(C(=O)NCc2ccccc2)ncn1CC(O)COc1ccccc1 (centres undefined)	86	9	58	15	96	-175*	0	83	74*	80	79	75	RGS-Gao=58*
Cc1ccc(Oc2nc(-c3cccnc3)nc3ccccc23)c([N+](=O)[O-])n1	84	12	72	16	75	26	.	.	.	.	.	.
COc1ccc(-c2cc(-c3n[nH]c(=S)n3-c3ccccc3OC)[nH]n2)cc1	104	11	97	20	94	93	.	.	.	.	.	.
O=C(NNC(=O)C1CCCO1)c1ccccc1Cl (centres undefined)	.	.	.	17	.	.	2	100	100	101	100	99
N#Cc1cccc(C(c2nnnn2Cc2ccccc2)N2CCCC2)c1 (centres undefined)	107	7	102	36	102	107	.	.	.	.	.	.
CCN(CC)S(=O)(=O)c1ccc(/C=C/C(=O)Nc2ccc(N3CCOCC3)cc2)cc1	?	6	94	.	100	100	.	.	.	.	.	.
COc1ccccc1-c1nnc(Sc2nc([N+](=O)[O-])nn2C)o1	103	8	102	36	107	102	.	.	.	.	.	.
O=C1OCC2OC(O)C(O)C(O)C2OC(=O)c2cc(O)c(O)c(O)c2-c2c(O)c(O)c3oc(=O)c4c(c(O)c(O)c5oc(=O)c2c3c54)-c2c1cc(O)c(O)c2O (centres undefined)	?	5	48*	.	36*	66	0	37*	32*	75	47*	102
CC(C)OC(=O)c1c(NC(=O)Cn2cnc([N+](=O)[O-])n2)sc2c1CCCC2	.	.	.	18	.	.	0	98	106	96	97	106
Cc1ccc(NS(=O)(=O)c2ccc(C)c(C(=O)N3CCN(C)CC3)c2)cc1	80	3	69	4	80	-37*	1	98	98	102	97	107	RGS-Gao=69*
CCOc1cccc2cc(-c3nnc(NCc4ccc5c(c4)OCO5)s3)c(=O)oc12	.	.	.	9	.	.	-1	105	105	120	107	167*[activator]
COc1ccc(CCNC(=O)c2cnn(-c3ccc(C)c(C)c3)c2NC(=O)c2ccco2)cc1OC	.	.	.	45	.	.	-2	102	101	102	102	103
CCN1/C(=C/c2ccc3cc(C)ccc3[n+]2CC)Sc2cc(C)c(C)cc21	144	25	113	15	80	91	.	.	.	.	.	.
O=C(Nc1ccc(F)cc1)C1CCC(CNc2c(N3CCCCC3)c(=O)c2=O)CC1 (centres undefined)	?	8	102	.	102	103	.	.	.	.	.	.
NS(=O)(=O)c1ccc(CCNCC(=O)N2CCC(Cc3ccccc3)CC2)cc1	?	5	104	.	103	98	.	.	.	.	.	.
Cn1cccc1C1Nc2ccccc2NC2=C1C(=O)CC(C)(C)C2 (centres undefined)	58	0	60	7	58*	50	1	102	99	103	103	101	RGS-Gao=60*
CC(/C=N/n1c(-c2ccco2)n[nH]c1=S)=C\c1ccco1	76	2	73	11	62	-3.8*	-1	95	104	92	96	94	RGS-Gao=73*
CC(C)(C)c1cc(C(=O)NCc2cc(F)cc3c2OCOC3)n(Cc2ccccc2)n1	?	2	94	.	96	97	.	.	.	.	.	.
Cc1cc(C)c(C#N)c(SCC(=O)Nc2ccccc2C)n1	102	5	101	26	96	29	.	.	.	.	.	.
CCN(C(=O)CSc1cc(C)c2ccccc2n1)C1CCS(=O)(=O)C1 (centres undefined)	12*	0	14*	14	13*	8.0*	0	98	93	96	95	76
COc1c(Cl)cc(Cl)cc1C(=O)Nc1ccc(C(=O)O)cc1	100	1	99	9	89	62	.	.	.	.	.	.
CC(=O)c1ccc(NC(=O)Nc2ccc(Br)cc2C)cc1	216*[activator]	76*	204*[activator]	20	88	184*[activator]	0	98	95	100	99	87
O=C(CSc1ccc2ccccc2n1)NCc1ccc2c(c1)OCO2	?	0	21*	11	14*	11*	-4	103	107	106	102	101
